The values that follow come from PubChem BioAssay AID1850 (Southern Research Specialized Biocontainment Screening …, 2009).

The whole screen tested about 310,000 compounds, of which about 1,000 (0.32%) were called active. No rule for the calls is given here. These entries were drawn from the full list. Results with a measured potency or affinity are listed apart.

The nature of this assay: PhoP regulon inhibitors, Salmonella typhi PhoP promoter GFP reporter, confirmatory (AID 1850).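 Also: 0% = induced wells with vehicle and 100% = uninduced wells.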 To be noted: fluorescence, 4 h, at 50 µM, active compounds read high.
In the case of `O=C(COC(=O)/C=C/c1ccc([N+](=O)[O-])cc1)NCc1ccccc1`, the inhibition is -8.81% (inactive).

Take `CCCCCCC(C)n1cc(C(C)=O)c(=O)n(C)c1=O` (stereo unspecified): the inhibition is -9.33% (inactive).

In the case of `CN(C)CCNC(=O)CCCNC(=O)Cn1cnc2sc3c(c2c1=O)CCCC3`, the inhibition was 12.2% (inactive).

In the case of `Cc1ccc(-c2nn(C)c(=O)c3ccccc23)cc1S(=O)(=O)NCCO`, the inhibition is -2.47% (inactive).

On to `COCC1=C(C(=O)OC(C)OC(=O)OC(C)C)N2C(=O)[C@@H](NC(=O)/C(=N\OC)c3csc(N)n3)[C@H]2SC1` (stereo partly specified), for which the inhibition is 15.8% (inactive).

As to `CO/N=C(\C(=O)N[C@@H]1C(=O)N2C(C(=O)O)=C(COC(N)=O)CS[C@H]12)c1ccco1`, the inhibition is -2.22% (inactive).

In the case of `COc1ccc(OCC(=O)Nc2c3c(nn2-c2ccccc2)CS(=O)(=O)C3)cc1`, the inhibition was -4.09% (inactive).

On to `CC1=NCCc2c1[nH]c1ccccc21`, for which the inhibition was 5.56% (inactive).

In the case of `CCCC/C=C1\CCc2c([nH]c3ccccc23)C1=O`, the inhibition is 8.47% (inactive).

`O=C(CCS(=O)(=O)Cc1ccc(Cl)cc1)NCCc1ccccc1`: the inhibition was -1.47% (inactive).

With `CC1=C(C(=O)OC(C)C)C(c2ccc(C)o2)C(C(=O)OC(C)C)=C(C)N1`, the inhibition was 6.14% (inactive).

As for `COc1ccccc1CN1CC(C(=O)NC2CCCCC2)CC1=O` (stereo unspecified), the inhibition was 1.61% (inactive).

Take `CC(C)(C)/C(O)=C/c1nc2ccccc2oc1=O`: the inhibition is -3.78% (inactive).

On to `Cc1ccc2oc(=O)c(/C=C(\O)C(C)(C)C)nc2c1`, for which the inhibition is -12.4% (inactive).

On to `Cc1ccc(/C(O)=C/c2nc3ccccc3oc2=O)cc1`, for which the inhibition was -11.1% (inactive).

On to `Cc1ccc(/C(O)=C/c2nc3cc(C)ccc3oc2=O)cc1`, for which the inhibition was -48.6% (inactive).

As for `O=c1oc2ccc(Cl)cc2nc1/C=C(\O)c1ccco1`, the inhibition was -30.4% (inactive).

With `CC(C)C/C(O)=C/c1nc2cc(Cl)ccc2oc1=O`, the inhibition is -18.3% (inactive).

With `COc1ccc(CNC(=O)CN2C(=O)c3ccccc3C2=O)cc1`, the inhibition was -5.61% (inactive).

As for `CC(=O)c1ccccc1OCCn1nc(C(=O)O)c2ccccc2c1=O`, the inhibition is 1.39% (inactive).

For the molecule `COc1ccc(S(=O)(=O)N2CCCC2CNC(=O)C(=O)NCCc2ccccc2)cc1` (stereo unspecified), the inhibition is 0.4% (inactive).

As for `O=C(Nc1cc(C(F)(F)F)ccc1N1CCOCC1)C1=NN(c2ccccc2)C(=O)CC1`, the inhibition is 0.11% (inactive).

In the case of `Cc1ccccc1-c1nnn(CC(=O)N(C)CC(=O)Nc2ccccc2C(F)(F)F)n1`, the inhibition was 6.76% (inactive).

Consider `COc1c[nH]n(-c2ccccc2)c(=O)c1=O`, for which the inhibition is 5.23% (inactive).

As for `CN(C)CCCNC(=O)c1ccc(-c2ccccc2)cc1`, the inhibition was 12.6% (inactive).

Take `C=CCNC(=O)c1ccc(-c2nc(-c3ccccc3)cs2)cc1`: the inhibition was 0.25% (inactive).

A word on the inhibition: it is the change of the read-out against control, counted positive when it falls.
